Assay results published in the supplement of paper PMC7556523.

Columns and labels:
[1] = test system: Sporothrix brasiliensis CBS 133006; experiment: growth inhibition relative to untreated control; higher = more growth inhibition (more antifungal activity), active = 80 or more; extreme values may be limits of the assay; details: 1 µM; 48 h
Method in brief: (§1)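 Before testing, the reference isolates were kept in brain heart infusion broth with 2% glucose at 36°C for 7 days to give yeast-form cells. These cells, at 1 x 10^5 CFU/ml, received library compounds at a final 1 μM and were held 48 h at 35°C in 5% CO2. Growth was checked by eye under an inverted light microscope and quantified spectrophotometrically in quadruplicate, and the value is percent growth inhibition versus untreated cells.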

[2] = test system: Sporothrix schenckii ATCC 32286; experiment: as above; details: 1 µM; 48 h
Method in brief: as §1

| Structure (SMILES) | growth inhibition [1] | growth inhibition [2] |
| --- | --- | --- |
| CC(=O)N1CCN(c2ccc(Oc3ccc(Cl)cc3O)cc2)CC1 | 3.5% (inactive) | 0.75% (inactive) |
| COc1ccc(-c2onc(C(F)(F)F)c2-c2ccc(Cl)cc2)c(O)c1 | 11.8% (inactive) | 6% (inactive) |
| COc1cc(C(F)(F)F)nc2ccc(C)c(N)c12 | 6.75% (inactive) | 14.5% (inactive) |
| NCCCC(N)(C(=O)O)C(F)F (centres undefined) | 13.5% (inactive) | 17.2% (inactive) |
| Cc1nnc(NCc2cccc(Cl)c2)c2ccccc12 | 3% (inactive) | 8.75% (inactive) |
| CC1CCCCN1C(=O)NCCc1coc(-c2ccc(F)cc2)n1 (centres undefined) | 11% (inactive) | 0% (inactive) |
| Cc1ccc(S(=O)(=O)n2cc(-c3ccnc(N)c3)c3cc(Br)cnc32)cc1 | 0% (inactive) | 5.25% (inactive) |
| Nc1ncnc2c1c(-c1cnc3ccccc3c1)nn2CC1CCNCC1 | 13.2% (inactive) | 15.5% (inactive) |
| NCC(c1cccs1)S(=O)(=O)c1ccccc1 (centres undefined) | 24.2% (inactive) | 0% (inactive) |
| Cc1ccc(C(=O)Nc2ccc(S(=O)(=O)O)c3cc(S(=O)(=O)O)cc(S(=O)(=O)O)c23)cc1NC(=O)c1cccc(NC(=O)Nc2cccc(C(=O)Nc3cc(C(=O)Nc4ccc(S(=O)(=O)O)c5cc(S(=O)(=O)O)cc(S(=O)(=O)O)c45)ccc3C)c2)c1 | 28% (inactive) | 19% (inactive) |
| OCCc1ccc(Nc2nccc(-c3nnc4ccccn34)n2)cc1 | 28.2% (inactive) | 2.5% (inactive) |
| c1ccc(Oc2ccc(-c3cc(N4CCNCC4)[nH]n3)cc2)cc1 | 0% (inactive) | 4% (inactive) |
| c1coc(CNc2nc(N3CCCCC3)nc3ccccc23)c1 | 4.25% (inactive) | 13.5% (inactive) |
| OCc1ccc(-c2cncc(Nc3cccc(Cl)c3)c2)cc1 | 25.5% (inactive) | 6.75% (inactive) |
| NS(=O)(=O)c1cccc(-c2ccc3ncc(N4CCOCC4)nc3c2)c1 | 17% (inactive) | 0% (inactive) |
| COc1ccc(Cn2cnc3c(-c4ccco4)nc(Cl)nc32)cc1 | 15.8% (inactive) | 17.8% (inactive) |
| O=C(Cn1ccnc1[N+](=O)[O-])NCc1ccccc1 | 13.8% (inactive) | 4% (inactive) |
| Nc1ncnc2c1c(Cc1cccc3ccccc13)nn2CC1CCNCC1 | 0% (inactive) | 0% (inactive) |
| CN1CCN(S(=O)(=O)c2ccc(-c3ccc4c(Nc5ncc(Cl)cn5)ccnc4c3)cc2)CC1 | 13% (inactive) | 10.8% (inactive) |
| CN1CCCC1CCO[C@](C)(c1ccccc1)c1ccc(Cl)cc1 (some centres undefined) | 11.8% (inactive) | 14.8% (inactive) |
| CCOc1ccc2cc(-c3nn(C(C)(C)C)c(N)c3C(N)=O)cnc2c1 | 0% (inactive) | 2.5% (inactive) |
| NCCN(C(=O)c1ccc(Cl)cc1Cl)c1ccc(OCc2ccc(Cl)cc2)cc1 | 9.75% (inactive) | 7% (inactive) |
| O=C1N(Cc2cc3ccccc3s2)CC2CN(Cc3ccccc3)CCN12 (centres undefined) | 22% (inactive) | 4.5% (inactive) |
| CS(=O)(=O)N1CCC(Cn2nc(Cc3cccc4ccccc34)c3c(N)ncnc32)CC1 | 11.2% (inactive) | 22% (inactive) |
| Cc1ccc(S(=O)(=O)N2CCN(C(=O)c3cc(-c4ccccc4)n[nH]3)CC2)cc1 | 1.5% (inactive) | 2% (inactive) |
| COc1cc(NC(=O)Cc2nn(C)c(=O)c3ccccc23)ccc1Cl | 4.5% (inactive) | 0% (inactive) |

| Structure (SMILES) | growth inhibition [1] | growth inhibition [2] |
| --- | --- | --- |
| Cc1cc(C)n2nc(C(=O)Nc3cc(C(F)(F)F)ccc3N3CCOCC3)nc2n1 | 0.25% (inactive) | 12.5% (inactive) |
| CC(=O)NC[C@H]1CN(c2ccc(N3CCSCC3)c(F)c2)C(=O)O1 | 5.5% (inactive) | 0% (inactive) |
| Cc1cc(NC(=O)c2ccc(S(=O)(=O)N(Cc3ccccc3)C(C)C)cc2)no1 | 18.2% (inactive) | 2.75% (inactive) |
| COc1ccc2nccc(NC(=O)C3CCN(CCc4ccc(Cl)cc4)CC3)c2n1 | 39% (inactive) | 0% (inactive) |
| COc1ccc(-c2cnc3ccc(NCc4ccc(S(N)(=O)=O)cc4)nn23)cn1 | 26.8% (inactive) | 18.2% (inactive) |
| CCCS(=O)(=O)N1CCC(CO)(Cc2ccccc2C(F)(F)F)CC1 | 0% (inactive) | 0% (inactive) |
| FC(F)(F)c1cccc(-c2nc3c(NCc4ccncc4)nccc3[nH]2)c1 | 38% (inactive) | 4% (inactive) |
| CN(C)c1cc(NC(=O)Nc2ccccc2)c2ccccc2n1 | 0% (inactive) | 0.75% (inactive) |
| Cc1cc2nc(NC(=O)C(C)(C)C)nc(Cl)c2n1Cc1ccc(Cl)cc1 | 14.8% (inactive) | 2.5% (inactive) |
| O=C(NCc1ccco1)N1CCN(Cc2ccc(Cl)s2)CC1 | 0% (inactive) | 0.25% (inactive) |
| COc1cccc(NC(=O)c2c(NC(=O)c3cccnc3)sc3c2CCC3)c1 | 15.8% (inactive) | 13.8% (inactive) |
| O=C(N[C@H](Cc1ccccc1)C(=O)Nc1ccccc1N1CCOCC1)c1cccs1 | 7% (inactive) | 7.25% (inactive) |
| CC(C)(C)C(=O)N(CCCCCCN1C[C@H](O)[C@@H](O)[C@H](O)[C@H]1CO)C1CCCCCC1 | 6.25% (inactive) | 8% (inactive) |
| FC(F)(F)c1cc(NCCc2ccccc2)nc(-c2ccccn2)n1 | 10% (inactive) | 9.75% (inactive) |
| O=C(NC1=NCCS1)c1sc2cc(F)ccc2c1Cl | 0.75% (inactive) | 0% (inactive) |
| Cc1cc(Nc2ccc(C(F)(F)F)cc2)n2ccnc2n1 | 12.2% (inactive) | 1% (inactive) |
| CC(=O)Nc1ccc(NC(=O)c2cc(-c3cc(Cl)ccc3O)n[nH]2)cc1 | 9.5% (inactive) | 0% (inactive) |
| O=[N+]([O-])c1cn2c(n1)OC[C@@H](OCc1ccc(OC(F)(F)F)cc1)C2 | 9% (inactive) | 10.2% (inactive) |
| COc1ccc2nc(C)cc(OCC(=O)NCc3ccccc3)c2c1 | 1.75% (inactive) | 14.8% (inactive) |
| O=C(C(Cc1c[nH]c2ccccc12)NS(=O)(=O)c1ccc(Cl)cc1)N1CCCCC1 (centres undefined) | 5.75% (inactive) | 4% (inactive) |
| O=C(CN1CCOCC1)Nc1ccc2ncnc(Nc3ccc(OCc4cccc(F)c4)c(Cl)c3)c2c1 | 8.25% (inactive) | 15.8% (inactive) |
| N#Cc1ccc(-c2ccc(OCC(N)=O)cc2)cc1 | 19.2% (inactive) | 0% (inactive) |
| c1ccc(-c2cc(N3CCCCC3)c3ccccc3n2)nc1 | 35.2% (inactive) | 14.8% (inactive) |
| CCCn1nnc(NC(=O)COc2ccc(C3CCCCC3)cc2)n1 | 13.2% (inactive) | 0.5% (inactive) |
| Cc1ccc2nc(C)c(-c3ccn(Cc4ccccc4)n3)n2c1 | 44.8% (inactive) | 36.5% (inactive) |
| COc1cccc(-c2nc3c(N4CCCC4)cccc3n2CC2CCCN2)n1 (centres undefined) | 0% (inactive) | 9.5% (inactive) |
